14 molecules from PubChem BioAssay (NCI) can be followed below.

Some test systems named below: NCI-H23 lung; NCI-H226 lung; NCI-H322M lung; HOP-62 NSCLC; NCI-H460 lung; NCI-H522 lung; A549/ATCC NSCLC; 786-0 renal; COLO 205 colon; HOP-92 NSCLC.
Holding throughout (assay): NCI-60 one-dose screen, 48 h (100 = growth as untreated, 0 = no growth, -100 = all killed)
Conditions in all cases: 10 µM unless noted

This is part of a sample that, as a whole, favours compounds with a hit. Of some 83,000 tested, about 20% had one in any assay.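 Plates (96-well) were seeded with cells, treated with compound at one concentration, and incubated for 48 hours before percent growth was determined.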 A number with no mark means an inactive call. The source made the active and inactive calls. How the source made its calls: active means growth percent below 10; inactive means the rest.

`N#Cc1c(-c2ccccc2Cl)cc(-c2ccc3ccccc3c2)[nH]c1=O`: the growth in the experiment with NCI-H23 lung was 38.8%; in the experiment with NCI-H226 lung it was -24.5% (active); with NCI-H322M lung, 28.1%; in the experiment on HOP-62 NSCLC, -7.48% (active); in the experiment on NCI-H460 lung, -13.8% (active); in the experiment on NCI-H522 lung, 85%. The growth in the experiment on A549/ATCC NSCLC was 17.5%; with 786-0 renal it was -40.9% (active); with COLO 205 colon, 108%.

As for `O=c1cc(-c2ccccc2)oc2cc(OCCCC[P+](c3ccccc3)(c3ccccc3)c3ccccc3)cc(O)c12`, the growth with NCI-H23 lung was -93% (active); in the experiment with NCI-H226 lung, -29% (active); with NCI-H322M lung it was -100% (active); in the experiment on HOP-62 NSCLC it was -63.6% (active); in the experiment on NCI-H460 lung it was -75.8% (active); in the experiment on NCI-H522 lung, -81.9% (active). Further, the growth with A549/ATCC NSCLC was -56% (active); in the experiment with 786-0 renal, -69.5% (active); in the experiment on COLO 205 colon, -56.3% (active).

In the case of `O=c1[nH]c(=O)c2c(-c3cc4ccccc4oc3=O)ccnc2[nH]1`, the growth with NCI-H23 lung is 61.3%; in the experiment with NCI-H226 lung it was 74.8%; in the experiment with NCI-H322M lung it was 97%; with HOP-62 NSCLC, 26.4%; in the experiment with NCI-H460 lung, 88.8%; in the experiment on NCI-H522 lung it was 68.5%. Further, the figures for the growth in the experiment with A549/ATCC NSCLC, in the experiment on 786-0 renal and with COLO 205 colon were 91.9%, 43.9% and 108%, respectively.

As for `COc1ccc(/C=C/c2n(Cc3ccc4ccccc4c3)c3ccccc3[n+]2Cc2ccc3ccccc3c2)cc1`, the growth in the experiment on NCI-H23 lung is -92.2% (active); in the experiment with NCI-H226 lung, -45% (active); in the experiment with NCI-H322M lung it was -96.2% (active); with HOP-62 NSCLC, -76.4% (active); in the experiment with NCI-H460 lung it was -85.6% (active); in the experiment on NCI-H522 lung it was -91% (active). For the same molecule, the values for the growth with A549/ATCC NSCLC, with 786-0 renal and with COLO 205 colon were -88.5% (active), -85.7% (active) and -86.8% (active), respectively.

For `Cc1ccc(Cc2cnc(NC(=O)c3ccc(/C=C4\SC(=S)N(C)C4=O)cc3)s2)cc1`, the growth in the experiment with NCI-H23 lung is 41.3%; in the experiment on NCI-H226 lung, 52.5%; in the experiment with NCI-H322M lung it was 35.9%; in the experiment on NCI-H460 lung, 39.6%; in the experiment with HOP-92 NSCLC, 48.4%; with NCI-H522 lung, -22.8% (active). The growth is 43.2% in the experiment on A549/ATCC NSCLC, 37.8% with 786-0 renal and 24.4% with COLO 205 colon.

Consider `COc1cc(/C=C/C(=O)c2ccc(C)cc2)ccc1Oc1nc(Nc2ccc(F)cc2)nc(N(C)C)n1`, for which the growth in the experiment with NCI-H23 lung is 39%; in the experiment on NCI-H226 lung, 61.9%; in the experiment on NCI-H322M lung it was 74.1%; in the experiment on NCI-H460 lung it was 34.4%; in the experiment on HOP-92 NSCLC, 52.7%; in the experiment with NCI-H522 lung it was 44.8%. Moreover, the growth in the experiment on A549/ATCC NSCLC was 60%; in the experiment on 786-0 renal, 37.5%; in the experiment on COLO 205 colon, 86.8%.

On to `COc1c(F)ccc(C(=O)Nc2ccc3nc(NC(=O)C4CCCN(S(=O)(=O)c5ccc(C#N)cc5)C4)sc3c2)c1F` (stereo unspecified), for which the growth with NCI-H23 lung is 88.9%; in the experiment on NCI-H226 lung it was 90.3%; in the experiment with NCI-H322M lung, 101%; with HOP-62 NSCLC, 104%; with NCI-H460 lung it was 96.8%; with NCI-H522 lung, 85.7%. The growth is 91.6% in the experiment on A549/ATCC NSCLC, 75.5% in the experiment on 786-0 renal and 96.9% in the experiment on COLO 205 colon.

Regarding `COc1c(F)ccc(C(=O)Nc2ccc3nc(NC(=O)C4CCCN(S(=O)(=O)C5CC5)C4)sc3c2)c1F` (stereo unspecified), the growth in the experiment with NCI-H23 lung is 31.5%; in the experiment on NCI-H226 lung it was 34.8%; in the experiment with NCI-H322M lung, 65.2%; in the experiment on HOP-62 NSCLC, 68.4%; with NCI-H460 lung it was 48.5%; in the experiment with NCI-H522 lung it was 40.7%. Moreover, the growth with A549/ATCC NSCLC is 54%; in the experiment on 786-0 renal, 31.1%; in the experiment on COLO 205 colon, 32.4%.

For the molecule `N/C(=N\c1nc2ccccc2s1)NC(=O)Nc1c(Cl)cccc1Cl`, the growth in the experiment with NCI-H23 lung is 31.9%; in the experiment on NCI-H226 lung, 67.2%; with NCI-H322M lung, 68.2%; in the experiment on HOP-62 NSCLC, 58.7%; in the experiment on NCI-H460 lung it was 17.8%; with NCI-H522 lung, -19.3% (active). Also, the figures for the growth in the experiment with A549/ATCC NSCLC, in the experiment on 786-0 renal and in the experiment with COLO 205 colon were 38.8%, 52.5% and 46.2%, respectively.

Take `CCN(CC)c1ccnc(CNCCSC(c2ccccc2)(c2ccccc2)c2ccc(OC)cc2)c1`: the growth in the experiment on NCI-H23 lung was -41.8% (active); in the experiment on NCI-H226 lung it was -7.73% (active); in the experiment on NCI-H322M lung it was 21.8%; in the experiment with NCI-H460 lung it was -87.3% (active); with HOP-92 NSCLC it was -30% (active); in the experiment on NCI-H522 lung, -67.8% (active). For the same molecule, the figures for the growth with A549/ATCC NSCLC, in the experiment on 786-0 renal and with COLO 205 colon were 2.36% (active), -50.8% (active) and -74% (active), respectively.

`CN(C)c1nc(NCCNS(=O)(=O)c2ccc(C3=Nc4c(N)nc(N)nc4NC(c4ccc(Cl)cc4)C3)cc2)nc(Nc2ccc(F)cc2)n1` (stereo unspecified): the growth in the experiment on NCI-H23 lung was 50.8%; in the experiment on NCI-H226 lung, 54.7%; with NCI-H322M lung, 66%; in the experiment on HOP-62 NSCLC it was 80.3%; with NCI-H460 lung it was 19.4%; with NCI-H522 lung, 40.1%. Also, the values for the growth in the experiment on A549/ATCC NSCLC, in the experiment with 786-0 renal and in the experiment with COLO 205 colon were 62.7%, 24.3% and 3.23% (active), respectively.

As for `COc1cc(C2CC(c3cc(OC)c(OC)c(OC)c3)=NN2c2ccccc2)ccc1OCc1ccc(C)cc1` (stereo unspecified), the growth with NCI-H23 lung was 101%; in the experiment with NCI-H226 lung, 80.2%; in the experiment on NCI-H322M lung it was 102%; in the experiment on NCI-H460 lung, 99.3%; with HOP-92 NSCLC, 111%; in the experiment on NCI-H522 lung, 82.3%. Further, the growth in the experiment on A549/ATCC NSCLC is 102%; in the experiment with 786-0 renal it was 102%; in the experiment with COLO 205 colon it was 119%.

On to `COc1cc(C2CC(c3ccc(S(=O)(=O)NCCNc4nc(Nc5ccc(F)cc5)nc(N(C)C)n4)cc3)=Nc3c(N)nc(N)nc3N2)cc(OC)c1OC` (stereo unspecified), for which the growth in the experiment on NCI-H23 lung was 93.5%; with NCI-H226 lung, 91.4%; with NCI-H322M lung, 86.7%; in the experiment with HOP-62 NSCLC, 94.3%; with NCI-H460 lung, 84.5%; with NCI-H522 lung it was 84.2%. The growth in the experiment on A549/ATCC NSCLC is 97.9%; in the experiment on 786-0 renal, 75.3%; in the experiment on COLO 205 colon, 104%.

Consider `CC(=O)N1CCN(Cc2ccc3c(NNC(=O)c4cnccn4)nc4cc(F)ccc4n23)CC1`, for which the growth is 34.3% in the experiment with NCI-H23 lung; 8.73% (active) in the experiment on NCI-H226 lung; 32.7% in the experiment with NCI-H322M lung; 9.64% (active) with NCI-H460 lung; 56.1% in the experiment on HOP-92 NSCLC; 57.2% with NCI-H522 lung. In addition, the growth in the experiment on A549/ATCC NSCLC was 25.4%; with 786-0 renal it was 0.0554% (active); in the experiment on COLO 205 colon, 9.92% (active).
